Reference: PubChem BioAssay AID2315 (National Center for Advancing Translational Sciences (NCATS), 2010)
In all, about 290,000 compounds went through this assay and about 27,000 (9.3%) were called active. The list comes from a sample in which actives are over-represented; it also holds similar structures and randomly drawn compounds. Unmarked numbers belong to inactive results. Rule as the data show it: active = inhibition mostly above about 28% (no sharp cut-off); inactive = mostly below about 43%.

Assay: A qHTS for Small Molecule Inhibitors of Shiga Toxin; also: 0% is about no effect
Conditions: Vero cells, Shiga toxin protein synthesis inhibition reporter; at 38.7 µM, stronger effect = higher value

Structure (SMILES) | inhibition
COc1cccc(NC(=O)NCc2ccc(F)cc2)c1 | 43.7% (active)
CCC(C)[C@H](NC(=O)N1c2ccccc2NC(=O)[C@@H]1C(C)C)C(=O)N[C@@H](Cc1ccccc1)C(=O)O (stereo not given in full) | -1.75%
Cc1cc(C)cc(Oc2c(C(F)(F)F)oc3cc(OCC(=O)O)ccc3c2=O)c1 | -4.45%
Oc1ccc(CN2CCN(c3ncccn3)CC2)cc1 | -3.72%
C=CCN1C(=O)C2(OCCCO2)c2cccc(Cl)c21 | -3.46%
COc1cc(Br)c(-c2sc(Nc3ccccc3)n[n+]2-c2ccccc2)cc1OC | -9.06%
CCc1ccc2[nH]c(=O)c(Cc3ccccc3)c(O)c2c1 | -8.55%
Cc1ccc(-c2csc(NC(=O)Cc3cccs3)n2)cc1C | 37.6%
O=C(Nc1nnc(C2CC2)s1)C1=NN(C2CCS(=O)(=O)C2)C(=O)CC1 (stereo not given) | -18%
COc1c(C(C)C)oc2cc3oc(=O)ccc3cc12 | 34%
Cc1ccc(Cn2ccc(NC(=O)c3cc(C(C)C)on3)n2)cc1 | 84.3% (active)
COC(=O)c1cccc(NS(C)(=O)=O)c1 | 7.52%
C=CCSc1nnc(N2C(=O)C(O)=C(C(=O)c3ccco3)C2c2ccc(F)cc2)s1 (stereo not given) | 19.6%
O=C1CCC(CCC(=O)N2CCCC(C(=O)c3ccc(Cl)cc3)C2)=NN1 (stereo not given) | 12.9%
COc1ccc(CC(=O)N/N=C/c2cc([N+](=O)[O-])cc(Br)c2O)cc1 | -3.43%
O=C(CCc1nnc(CCCCc2ccccc2)o1)NC(c1cccnc1)C(F)(F)F (stereo not given) | -12.1%
Cc1cc(Cl)c(S(=O)(=O)NCC2CCCO2)cc1OCC(N)=O (stereo not given) | -1.08%
Cc1cccc(N2C(=O)C3C(c4ccccc4)OC4(C(=O)c5ccccc5C4=O)C3C2=O)c1 (stereo not given) | -11.8%
Cc1ccc(N(C(=O)Cc2cccs2)C(C(=O)NCC2CCCO2)c2ccncc2)cc1 (stereo not given) | 59.4% (active)
COC(=O)C(C)n1cnc2c(nnn2-c2cccc(Cl)c2)c1=O (stereo not given) | 26%

Structure (SMILES) | inhibition
COc1ccc(CCNC(=O)c2nnc(CS(=O)(=O)c3ccccc3)o2)cc1OC | 5.82%
CC1CCCCN1C(=O)Cn1c(=O)oc2cc(S(=O)(=O)N3CCCCC3)ccc21 (stereo not given) | 12.7%
O=C(COC(=O)c1ccc(Oc2ccccc2)cc1)Nc1nnc(-c2ccccc2)o1 | 6.93%
Cc1cc(N)n2nc(-c3ccc(C(C)(C)C)cc3)cc2n1 | 88.7% (active)
CN(C)CCn1c(=S)[nH]c2ccc(Cl)cc2c1=O | -8.18%
O=C(Cc1ccccn1)c1ccc(O)cc1O | -4.76%
CCCCC(C(=O)NC(C)(C)C)N(Cc1ccccc1)C(=O)c1snc(C(N)=O)c1N (stereo not given) | -1.85%
COc1ccccc1N1CCN(C(=O)c2cc(-c3ccc(Cl)c(Cl)c3)on2)CC1 | 0.847%
Cc1ccnc(NC(=O)c2ccc(NC(=O)c3ccco3)cc2)c1 | 64.6% (active)
O=C(Nc1ccncc1)c1ccc(Cl)c([N+](=O)[O-])c1 | -0.478%
COc1ccc(S(=O)(=O)N/N=C\c2ccc(OC)c(COc3ccc(C)cc3[N+](=O)[O-])c2)cc1 | -12.5%
CC(NC(=O)Cn1cc(C(F)(F)F)cc(Cl)c1=O)c1ccccc1 (stereo not given) | -1.42%
Cc1ccc2c(C)c(C(=O)N(C)CCC3CCCCO3)oc2c1C (stereo not given) | 55.6%
O=C1CCN(Cc2ccccc2)CCN1[C@H](CSc1ccccc1)c1ccccc1 | 11%
Cc1ccc(S(=O)(=O)Nc2nc(N)n(-c3ccccc3)n2)cc1 | -9.63%
COc1ccccc1N1CCN(C(=O)c2c(-c3c(Cl)cccc3Cl)noc2C)CC1 | -7.02%
CC(Oc1cccc(NC(=O)c2cccs2)c1)C(=O)c1ccccc1 (stereo not given) | 36.4%
CCOC(=O)c1nc(-c2ccc3c(c2)OCO3)[nH]c1C | 41% (active)
CCOC(=O)C(C)n1cnc2sc(C)c(C)c2c1=O (stereo not given) | 17.6%
O=C(c1ccco1)N1CCN(c2cccc(Cl)c2)CC1 | 24.3% (active)

Structure (SMILES) | inhibition
O=C(Nc1cc(C(=O)Nc2ccc(S(=O)(=O)O)cc2)cc(C(=O)Nc2ccc(S(=O)(=O)O)cc2)c1)Nc1cc(C(=O)Nc2ccc(S(=O)(=O)O)cc2)cc(C(=O)Nc2ccc(S(=O)(=O)O)cc2)c1 | -5.01%
Cc1nn(C)c(C(=O)NNC(=S)NC2CCCCC2)c1Cl | 14.6%
O=c1oc2cc(O)ccc2cc1-c1ccc(F)cc1 | 70% (active)
Cc1ccc(-n2ncc3c2CC(C)(C)CC3NC(=O)CCc2cnn(C)c2)cc1 (stereo not given) | -4.16%
COc1cc(-c2noc(C3CCCN(S(=O)(=O)c4cccc(Cl)c4)C3)n2)cc(OC)c1OC (stereo not given) | -8.14%
Cc1c(C(=O)Nc2ccccc2)sc2nc3n(c(=O)c12)CCCCC3 | 95.7% (active)
COc1ccccc1N1CCN(C(=O)CCS(=O)(=O)c2ccc3c(c2)NC(=O)C(C)S3)CC1 (stereo not given) | -1.86%
Cc1cccc(C(=O)Nc2nnc(S(=O)(=O)N3CCCCCC3)s2)c1 | 13.6%
N#CC(=C1SC=CS1)c1nc(-c2ccccc2)cs1 | 79.5% (active)
Cc1cccc(-c2c(NC(=O)c3ccco3)oc3ccc(Cl)cc3c2=O)c1 | 20.5%
CC(C)CNS(=O)(=O)c1ccc(C(=O)Nc2ccc3c(c2)OCO3)cc1 | -14.7%
CC(C)(C)Nc1c(N)c(=O)oc2ccccc12 | 10.6%
CC(C)CNC(=S)NC(=O)c1ccc(Cl)cc1 | 90.8% (active)
C=CCN1C(=O)C(Cc2cccc(Cl)c2)S/C1=N/N=C/c1ccco1 (stereo not given) | -3.82%
Cc1ccc2c(CC(=O)NCc3cccs3)coc2c1 | 77.5% (active)
O=C1NC(c2cccc(Cl)c2)Nc2ccccc21 (stereo not given) | 18.4%
COc1cccc(C(=O)OCc2cc(=O)oc3c(C)c(C)ccc23)c1OC | 4.14%
Cn1c(CCCOc2ccc(Cl)cc2Cl)n[nH]c1=S | 57.3% (active)
OCCNCCCCOc1ccccc1F | -2.38%
O=C(Nc1ccc(C(=O)O)c(O)c1)c1ccccc1 | 2.52%
